An excerpt weighted towards active compounds, which were near 4.7% of everything screened.
HepG2 tox = HepG2 cytotoxicity, counter-screen for TGF-b inhibitors; Potency, µM (titrated, usually from 46.1 µM), for inactives: top-dose activity change, negative = cytotoxicity, most hits filed as cytotoxic; AID 588856; HepG2 CAGA-GFP viability, ATP luminescence, 18 h; 410,000 compounds, 0.76% hits; further: potency means the concentration at half of the fitted maximal effect
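HepG2 CAGA-GFP cells (1000/well, DMEM with 1% FBS) received compound, then TGF-beta at 500 pg/mL final, and were incubated 18 hours at 37 degrees C. Viability was read by CellTiter-Glo luminescence. Media-only wells were set as complete cell-killing and DMSO as no toxicity.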
TGFb SMAD3 inh = inhibitors of TGF-b signaling. HepG2 CAGA-GFP TGF-b/SMAD3 reporter, GFP fluorescence, 18 h; TGF-beta stimulated, 500 pg/mL final. Potency, µM (series often up to 46.1 µM), for the others: at the top dose activity, negative = inhibition, usual class: inhibitors. 410,000 compounds, 1.2% hits. AID 588855; further: potency means the concentration at half of the fitted maximal effect; on the % scale 0 is the no-effect control and ±100 the full control effect; nearly all actives have a fitted effect of over 65% in size
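Smad-responsive CAGA-GFP expression was quantified in HEPG2 cells exposed to compounds and 500 pg/mL final TGF-beta for 18 h at 37 degrees C; unstimulated wells defined full inhibition.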
ATXN2 expr inh = reduces ATXN2 reporter expression in HEK-293 cells; Potency, µM (titrated, usually from 57 µM), for the others: top-dose activity change, negative = inhibition, hits mostly inhibitors; HEK-293 ATXN2-luciferase reporter, luminescence, 24 h; 360,000 compounds, 0.72% hits; further: potency means the concentration at half of the fitted maximal effect; on the % scale 0 is the no-effect control and ±100 the full control effect; nearly all actives have a fitted effect of over 55% in size
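qHTS (up to 57 uM final) was run with 24 h compound exposure of reporter cells at 37 °C. Each well was multiplexed: SteadyGlo luminescence measured ATXN2-luciferase expression after a fluorogenic Gly-Phe-AFC viability readout (25 uM final).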
DRD3 antagonist = blocks the human D3 dopamine receptor; 360,000 compounds, 2.5% hits; max response, negative = inhibition, %; D3R cells, DiscoveRx beta-arrestin luminescence, antagonist mode; stronger effect = lower value; in the data active means max response below about -50%; inconclusive means no clear call, values can overlap the other calls; further: on the % scale 0 is the no-effect control and ±100 the full control effect
Target sequence (P35462 whole entry, looked up): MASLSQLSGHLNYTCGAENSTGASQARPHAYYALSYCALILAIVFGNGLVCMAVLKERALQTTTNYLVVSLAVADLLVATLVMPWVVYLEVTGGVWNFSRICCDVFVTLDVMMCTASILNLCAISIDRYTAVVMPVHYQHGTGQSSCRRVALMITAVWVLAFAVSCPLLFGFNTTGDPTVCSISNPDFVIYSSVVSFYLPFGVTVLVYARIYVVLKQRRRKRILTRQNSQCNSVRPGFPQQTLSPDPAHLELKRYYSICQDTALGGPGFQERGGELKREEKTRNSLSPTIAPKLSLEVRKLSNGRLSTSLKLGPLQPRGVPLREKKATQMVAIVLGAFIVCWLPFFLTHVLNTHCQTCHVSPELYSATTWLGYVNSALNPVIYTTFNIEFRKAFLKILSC
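Cells expressing the human receptor were seeded at 1500 cells/well, incubated overnight at 37 degrees C in 5% CO2, then exposed to library compounds with dopamine controls for 90 minutes at 37 degrees C before luminescent detection.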
DRD3 agonist = agonists of human D3 dopamine receptor; P35462; D3R DiscoveRx beta-arrestin cells, luminescence, 90 min; max activation, %; 410,000 compounds, 0.58% hits; in the data active means max activation above about 30%; further: 0% is about no effect
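Cells at 1500/well, incubated overnight, then treated with pinned compounds (dopamine as control) for 90 min at 37 degrees C. DiscoveRx reagent added for 30 - 60 minutes at room temperature; luminescence read.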
ATXN viability = reduces viability in counter-screen for ATXN expression inhibitors; Potency, µM (highest dose often 56.7 µM), usual class: cytotoxic; AID 651635; 400,000 compounds, 0.49% hits; S2 cells (HEK-293 line with an ATXN2-luciferase reporter) viability, CellTiter-Fluor protease fluorescence, 24 h; further: potency means the concentration at half of the fitted maximal effect; nearly all actives have a fitted effect of over 40% in size
Starred values were filed as active, the others as inactive; i = inactive; ? = inconclusive; . = no result given; ! = not confirmed by another sample; [ ] = dose if it differs, or a comment. Unless noted, the call rests on the fitted dose curve; in most records, active means well fitted curve in the direction sought with a large enough effect; inconclusive means small, poorly fitted or top-dose-only effect, or another doubt; inactive means no such curve, though single readings can be large; an effect the other way counts as inactive or inconclusive.

SMILES	HepG2 tox	TGFb SMAD3 inh	ATXN2 expr inh	DRD3 antagonist	DRD3 agonist	ATXN viability
Cc1ccc(-n2c(C)cc(C3N=C(N)Nc4nc5ccccc5n43)c2C)c(C)c1 (stereo unspecified)	-110%	?	?	-9	-17	?
Cc1ccc(NS(=O)(=O)c2cc(-c3cnc(C4CC4)o3)ccc2C)cc1Cl	11µM*	7.1µM*	-8%	.	-19	i
COCCNCC#CCOc1ccc(OC)cc1	-6%	4%	5%	-6	-11	i
CCOC(=O)c1sc(NS(=O)(=O)c2ccccc2Cl)nc1C	-3%	1%	4%	-70*	-7	i
O=C(Nc1nc2ccc(F)cc2s1)c1ccccn1	-35%	?	?	-73*	-25	?
Cc1c(N=C2C=CC(=O)c3ccccc32)c(=O)n(-c2ccccc2)n1C	-100%	?	?	-55*	-11	.
CCc1ccccc1S(=O)(=O)Cc1ccc(C(=O)NCCc2ccc(Cl)cc2)o1	-46%	11µM*	?	.	3	.
CN(CCCCOc1ccc(F)cc1)Cc1ccccc1	-35%	-5%	2%	-83*	-28	i
Cc1ccc(Cl)cc1N1CCN(C(=O)c2noc3c2CCCC3)CC1	-28%	?	.	.	-4	.
O=C(C[n+]1ccccc1Br)c1ccc(Cl)cc1	8%	28%	.	.	.	.
CCCCCCCCCCOC(=O)Cn1c(COc2cccc(C)c2)[n+](C)c2ccccc21	-93%	?	-35%	-9	-7	i
COc1ccccc1Cc1nc2ccccc2nc1SCC(=O)N(C)c1ccc(F)cc1	-35%	-3%	.	.	-2	.
Cc1ccccc1NC(=O)Cc1nc(COC(=O)c2ccc(NC(N)=O)cc2)cs1	-2%	-2%	9%	11	0	i
COc1ccc(NC(=O)c2cccc([N+](=O)[O-])c2)cc1	0%	-6%	-4%[11.3 µM]	-2	0	i
O=C(Cn1nc(-c2ccccc2)ccc1=O)NCCN1CCN(c2cccc(Cl)c2)CC1	-29%	-2%	-21%	-60*	-31	i
CC(C)(C)n1nnnc1C(c1ccccc1)N1CCN(CCN2CCOCC2)CC1 (stereo unspecified)	.	.	-7%	17	4	i
O=C(CSCC(=O)c1ccc([N+](=O)[O-])cc1)c1ccc([N+](=O)[O-])cc1	-58%	?	-5%	-9	2	i
C=C1C(=O)[C@]23C[C@H]1CCC2[C@]1(C)C(=O)CC[C@@](C)(C(=O)O)C1C[C@@H]3O (stereo partly specified)	-87%	?	8.9µM*	-18	-5	13µM*
Cc1[nH]n(-c2cccc3ccccc23)c(=O)c1/C=N/NC(=O)c1cccc([N+](=O)[O-])c1	0%	6%	20µM*	2	4	?
COc1ccc(CNC(=O)CCCN2C(=O)CSc3c2c(C)nn3-c2ccccc2)c(OC)c1	-21%	?	-21%	.	-9	?
CCOc1ccc(S(=O)(=O)NCC(c2ccco2)S(=O)(=O)c2ccc(F)cc2)cc1 (stereo unspecified)	-9%	-5%	.	.	4	.
COc1ccc(NC(=O)C2=CC(c3ccc4c(c3)OCO4)=NS(=O)(=O)N2C)cc1	-21%	-30%	-21%	.	-9	?
O=C1CN(C(=O)COc2ccc(Cl)cc2)C(c2ccccc2)c2cc(Br)ccc2N1 (stereo unspecified)	-18%	?	?	.	5	?
Cc1ccc(NC(=O)C2(c3ccc4c(c3)OC(F)(F)O4)CC2)nc1-c1cccc(C(=O)O)c1	.	.	0.086µM*	.	.	.
N[C@H](Cc1cc(I)c(Oc2ccc(O)c(I)c2)c(I)c1)C(=O)O	.	.	.	.	.	i
SMILES	HepG2 tox	TGFb SMAD3 inh	ATXN2 expr inh	DRD3 antagonist	DRD3 agonist	ATXN viability
CN(C)CCCNc1nc2cc(-c3cccc(Cl)c3)sc2c(=O)n1C	11µM*	?	?	-60*	-21	?
C=CCNCCCCOc1cccc(Br)c1	-4%	-8%	-20%[11.3 µM]	-62*	-17	.
Cc1ccc(NC(=O)c2cnn3c2NC(=C2CC2)C=C3C(F)F)cc1C	10%	2%	.	.	.	.
CCN(CC)C(=O)CSc1nc2cc3c(cc2c(=O)n1CCCCCC(=O)NCCc1ccc(OC)c(OC)c1)OCO3	-2%	-11%	.	.	2	.
COc1ccc(NC(=O)C2Cc3c(-c4ccc5c(c4)OCO5)ccnc3O2)cc1OC (stereo unspecified)	-38%	-6%	?	18	1	2.5µM*
Cc1ccc(S(=O)(=O)/N=C(/c2ccccc2)N2CCOCC2)cc1	10%	?	13%	7	36*	i
O=C1CS(=O)(=O)N(Cc2ccc(F)cc2)c2ccccc21	-5%	?	-3%	10	20	i
O=C1N/C(=N/N=C/c2ccccc2O)SC1Cc1ccc(F)cc1 (stereo unspecified)	-29%	?	8.9µM*	-56*	-17	?
Cc1ccc(N(CC(=O)NCCSc2ccccc2)S(=O)(=O)c2ccc(F)cc2)cc1	-114%	?	-38%	.	-18	?
CC1CCN(CCc2nc3cc(NS(=O)(=O)c4ccc(F)cc4)ccc3n2C)CC1	3%	7%	-23%	-70*	1	?
O=C(Cn1c(SCC(=O)Nc2ccc(F)cc2)nc2ccccc21)NCc1ccc(Cl)cc1	-98%	13µM*	-27%	.	1	?
Cc1ccc2[nH]c3c(=O)n(CC(=O)N(CCN(C)C)Cc4ccccc4)ncc3c2c1	-72%	11µM*	0%	.	-10	i
Oc1ccc(-c2ccccc2)cc1CN1CCCCCC1	-19%	-2%	-3%	-93*	-18	i
O=C(C#Cc1ccccc1)c1ccccc1	13µM*	10µM*	.	-65*	-9	?
COc1cc(-c2nc3ncccn3c2Nc2ccc(C)cc2C)ccc1O	-30%	.	.	.	-24	.
Cc1onc(-c2ccc(Br)cc2)c1C(=O)Nc1ccc(Br)cc1F	-5%	-6%	42%	.	1	i
COc1ccc(OCc2cccc(C(=O)Nn3cc([N+](=O)[O-])cn3)c2)cc1	-3%	-19%	1µM*	-65*	0	i

Screening results from PubChem.
